HTR1A agonist = 5-HT1a (human) receptor agonism; hit rate 0.56% among 65,000; CHO 5-HT1a Ga15 NFAT-bla reporter, FRET ratio; 0% basal, 100% maximal reference agonist; activation, % at 10 µM; P08908;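 active = activation above the screen-wide mean activation plus 3 SD, cut at about 19% in these data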;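 note: 0% = DMSO wells and 100% = 5-CT at EC100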
5HT1E antag = 5-HT1E (human) receptor antagonism; hit rate 0.99% among 65,000; P28566; AID 571; CHO 5-HT1E Ga15 NFAT-bla reporter, FRET, antagonist; inhibition, % at 6 µM;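 active = inhibition above a set limit, the mean inhibition across every tested compound plus 3 SD, cut at about 29% in these data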;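 note: signal is the 460 over 535 nm emission ratio of beta-lactamase substrate; 0% = agonist plus DMSO wells and 100% = wells without agonist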
Her2 expr inh = Her2 kinase expression inhibition; P04626; SKBR-3 HER2 protein level, AlphaScreen, 18-24 h; stronger effect = lower value; HER2 level % of control, % at 10 µM; hit rate 0.69% among 65,000; AID 645;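 active = HER2 level under 5% of the carrier-only control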;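 note: 100% = DMSO carrier and 0% = 500 nM PU-H71 HSP90 inhibitor; lower value means stronger loss of Her2 protein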
Target sequence (P04626 whole entry, looked up): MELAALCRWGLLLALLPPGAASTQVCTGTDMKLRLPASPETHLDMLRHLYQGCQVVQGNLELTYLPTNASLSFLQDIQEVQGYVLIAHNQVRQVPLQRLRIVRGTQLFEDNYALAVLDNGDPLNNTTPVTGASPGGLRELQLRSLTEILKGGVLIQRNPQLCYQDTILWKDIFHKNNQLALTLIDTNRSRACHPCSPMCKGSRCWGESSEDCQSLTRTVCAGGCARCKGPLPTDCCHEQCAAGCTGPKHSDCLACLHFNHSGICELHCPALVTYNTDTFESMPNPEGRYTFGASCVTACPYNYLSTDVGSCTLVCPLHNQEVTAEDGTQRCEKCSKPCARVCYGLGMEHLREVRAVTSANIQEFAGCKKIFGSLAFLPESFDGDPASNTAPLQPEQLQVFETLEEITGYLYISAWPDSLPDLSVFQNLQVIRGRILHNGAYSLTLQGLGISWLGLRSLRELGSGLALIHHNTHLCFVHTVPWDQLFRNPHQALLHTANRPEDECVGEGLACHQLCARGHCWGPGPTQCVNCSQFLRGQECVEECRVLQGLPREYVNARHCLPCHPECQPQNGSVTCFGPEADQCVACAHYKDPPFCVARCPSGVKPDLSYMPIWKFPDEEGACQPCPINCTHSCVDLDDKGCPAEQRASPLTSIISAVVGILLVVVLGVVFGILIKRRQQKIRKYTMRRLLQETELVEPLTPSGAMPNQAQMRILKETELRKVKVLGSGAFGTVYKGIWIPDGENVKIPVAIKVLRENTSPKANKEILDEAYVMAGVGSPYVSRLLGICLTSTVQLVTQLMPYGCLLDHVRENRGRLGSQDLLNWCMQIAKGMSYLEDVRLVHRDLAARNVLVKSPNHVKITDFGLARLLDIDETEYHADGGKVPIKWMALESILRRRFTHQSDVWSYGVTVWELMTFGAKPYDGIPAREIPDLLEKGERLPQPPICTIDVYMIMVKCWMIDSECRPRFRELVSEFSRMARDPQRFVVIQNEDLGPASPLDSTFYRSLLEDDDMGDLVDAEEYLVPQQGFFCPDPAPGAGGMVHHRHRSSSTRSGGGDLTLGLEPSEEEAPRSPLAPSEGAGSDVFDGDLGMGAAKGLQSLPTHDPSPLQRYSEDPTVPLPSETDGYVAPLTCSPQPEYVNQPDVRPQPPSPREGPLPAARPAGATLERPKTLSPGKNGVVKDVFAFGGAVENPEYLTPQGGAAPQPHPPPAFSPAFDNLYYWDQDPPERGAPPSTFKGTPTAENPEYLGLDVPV
5-HT1A blocker = 5-HT1a (human) receptor antagonism; P08908; CHO 5-HT1a Ga15 NFAT-bla reporter, antagonist mode; inhibition, % at 10 µM; hit rate 0.68% among 62,000;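 active = inhibition above the mean of all tested compounds plus 3 SD, cut at about 43% in these data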;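 note: receptor stimulated by 5-CT agonist at 100 nM near EC80; beta-lactamase reporter measured by ratiometric fluorescence of a cleavable substrate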
5HT1E ag = activates the human 5-HT1E serotonin receptor; CHO 5-HT1E Ga15 NFAT-bla reporter, FRET; 0% DMSO wells, 100% control agonist wells; hit rate 0.69% among 65,000; activation, % at 6 µM; AID 574; P28566;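 active = activation above a set limit, the screen-wide mean activation plus 3 SD, cut at about 8.5% in these data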;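 note: 100% = positive control agonist at 1 µM giving full maximal response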
* = called active by the depositor; . = no result given. This is a sample that favours compounds with a hit; in the whole collection about 3% have one here.

SMILES	HTR1A agonist	5HT1E antag	Her2 expr inh	5-HT1A blocker	5HT1E ag
COc1cccc(C2C=C(c3cccs3)Nc3ncnn32)c1OC (configuration not stated)	-4	30*	76	26	0
CC1CCN(S(=O)(=O)c2ccc3c(c2)c(=O)c(C(=O)NC2CCCC2)cn3C)CC1	1	0	86	-17	-1
CCCOc1ccc(C(=O)N2CCCC2)cc1OC	-1	5	121	-5	0
CCOC(=O)c1c(NC(=O)CSc2nnc(-c3ccco3)o2)sc(C(C)=O)c1C	-1	-3	99	5	-1
CC(=O)c1ccc(OCC(O)CN(C)Cc2cccs2)cc1 (configuration not stated)	-2	-11	70	-2	0
COC(=O)c1ccc(-n2c(C)cc(/C=N/n3cnnc3)c2C)cc1	-2	2	102	2	19*
CC(C)C12CN3CC(C(C)C)(CN(C1)C3c1ccccc1)C2O (configuration not stated)	-3	6	78	18	-1
O=C(CN(Cc1ccccc1)C(=O)c1ccco1)NCc1ccc(F)cc1	-1	4	105	12	-1
N#C/C(C(N)=O)=c1/ccc2c(c1)N1C3=C(CCCC3)CC3CCCCC31N=2 (configuration not stated)	0	7	-29*	-24	0
Cc1ccc(CNC(=O)c2cc3c(=O)n4ccccc4nc3n(CC3CCCO3)c2=N)cc1 (configuration not stated)	32*	-13	123	.	4
O=c1c2ccccc2cnn1-c1nc2ccccc2s1	-3	3	97	-3	0
CCCOc1ccc(C(=O)CCN2CCCCC2)cc1	-2	-1	-20*	21	0
CCOC(=O)c1nnn(-c2nonc2N)c1CSc1ccc(C)cc1	-2	28	55	18	0
CN(C)S(=O)(=O)N1CCN(S(=O)(=O)c2ccc(F)cc2)CC1	-1	-2	133	0	0
C=CCc1ccccc1OCC(O)Cn1ccnc1C (configuration not stated)	-1	1	77	-4	-1
COCCn1c(SCC(=O)Nc2cccc(C(=O)OC)c2)nc2ccccc2c1=O	-1	17	109	-3	-2
C=CCn1c(SCC(=O)N2CCOCC2)nc2sc3c(c2c1=O)CCCC3	2	-3	107	-22	1
CCOC(=O)c1nnn(-c2nonc2N)c1COc1cc(C)c(Cl)c(C)c1	-6	12	87	49*	-1
Cc1cc(C#N)c(C)n1-c1cc(C(F)(F)F)ccc1N1CCOCC1	3	12	95	43*	-1
N#Cc1nc(-c2ccccc2F)oc1NC1CCCCC1	-1	28	84	19	-2
C=CCn1c(=O)c2ccccc2n2c(SCc3cc(=O)n4ccsc4n3)nnc12	2	7	-15*	2	0
O=C(c1c(F)cccc1F)N1CCN(c2cccc(C(F)(F)F)c2)CC1	1	0	100	7	0
OC1(c2cccc(C(F)(F)F)c2)CCN(c2ncnc3c2[nH]c2ccc(F)cc23)CC1	0	35*	56	15	0
CCOC(=O)CNC(=O)Nc1ccccc1C(=O)OC	2	-3	50	.	-1
O=c1c2ccccc2nc(SCc2cn3ccsc3n2)n1-c1ccccc1	1	38*	90	-1	0
SMILES	HTR1A agonist	5HT1E antag	Her2 expr inh	5-HT1A blocker	5HT1E ag
CC(C)C(NC(=O)C1CCCCC1)C(=O)NC1CCN(Cc2ccccc2)CC1 (configuration not stated)	0	7	84	-2	0
O=C(CSc1nc(-c2ccncc2)nn1CC(=O)N1CCCCC1)NC1CCCC1	0	-1	238	4	0
Clc1ccccc1N1CCN(c2ncnc3nc[nH]c23)CC1	66*	28	.	-5	0
CCN(CC)c1ccc2cc(NC(=O)CCC(=O)O)c(=O)oc2c1	-3	55*	91	40	0
COC(=O)c1cc(Br)c(=O)n(CC(C)C)c1	0	-5	113	0	9.5*
CCC(C)(C(=O)NC1CCCCC1)N(Cc1ccco1)C(=O)c1ccc2c(c1)OCO2 (configuration not stated)	-1	-6	78	44*	-1
